# Measured values: PubChem BioAssay (NCI)
# Compounds without any hit were thinned out: in the full panel of roughly 83,000, 20% have a hit.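 96-well plates, one dose, 48 hours. Percent growth reported; active if below 10.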 The source made the active and inactive calls.
# Tested on: HL-60(TB) leukemia
# Assay: NCI-60 one-dose screen, 48 h (100 = growth as untreated, 0 = no growth, -100 = all killed)
# Conditions: 10 µM unless noted
row,Compound,growth
1,Cc1cc(O)c(C2=NN(c3ccc(S(N)(=O)=O)cc3)C(/C=C/c3ccccc3)C2)cc1Cl (stereo not given),89.7% (inactive)
2,CC(C)(C)OC(=O)N[C@@H](Cc1ccccc1)C(=O)N(Cc1ccccc1)C1(C(=O)NCc2ccccc2)CCN(Cc2ccccc2)CC1,7.23% (active)
3,CC(N)C(Cc1ccccc1)c1ccc(Cl)cc1 (stereo not given),66.5% (inactive)
4,Cc1c(NC(=O)c2sc3nc4c(cc3c2N)CN(Cc2ccccc2)CC4)cccc1C(F)(F)F,3.22% (active)
5,Nc1nc(-c2cccc3ccccc23)cc2ccccc12,-48.5% (active)
6,O=C(O)c1ccc2cccnc2c1O,-20.5% (active)
7,Cc1nc2scc(-c3ccc(Cl)cc3)n2c(=O)c1CCN1CCOCC1,99.6% (inactive)
8,Clc1ccc(-c2nnc(-c3ccco3)o2)cc1,94.1% (inactive)
9,Cc1c(Cl)cccc1C(=O)Nc1nc2c(s1)CN(C(=O)c1ccc(C(F)(F)F)cc1)CC2,-21.8% (active)
10,Fc1cccc(-c2ccc3c(c2)C2(CCNCC2)CN3)c1,108% (inactive)
11,CCCOC(=O)c1nc(N(CC2CCCCC2)C(=O)NC)sc1/N=C/c1ccccc1,-9.46% (active)
12,Cc1ccc(C2CC(c3cccc(Nc4ccncc4)c3)=NN2c2ccccc2)cc1 (stereo not given),-56.6% (active)
13,Cc1ccc(C(=O)CC(=O)C(F)(F)C(F)(F)C(F)(F)F)s1,101% (inactive)
14,CC(C)CCC[C@@H](C)[C@H]1CC[C@H]2[C@@H]3CC=C4N(c5ccccc5)C(=O)CC[C@]4(C)[C@H]3CC[C@]12C,90.9% (inactive)
15,O=C(O[C@@H]1Cc2c(O)cc(O)cc2O[C@@H]1c1cc(O)c(O)c(O)c1)c1cc(O)c2c(c1)OCO2,91.1% (inactive)
